Measurements published in PubChem BioAssay (NCI).
The panel holds about 79,000 compounds, 15% with a hit somewhere; the sample as a whole holds those more often. Active and inactive are the calls of the source. Cut-off read from the data, not from the text of the source: active = growth inhibition above about 70%; inactive = the rest.

How the values were obtained:
[1] = NCI Yeast Anticancer Drug Screen. Data for the rad52 strain (AID 147);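 note: 0% = growth of vehicle-treated control cultures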; conditions: S. cerevisiae rad52 mutant growth inhibition, hits give high values
Summary of the method: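 Screen used a yeast mutant impaired in DNA repair. After compound exposure, growth was measured. Values reflect inhibition compared with vehicle-treated cells.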

[2] = NCI Yeast Anticancer Drug Screen. Data for the wt1 strain (AID 149);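 note: 0% = growth of vehicle-treated wt1 cultures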; conditions: S. cerevisiae wt1 strain (SPY 50644) growth inhibition, hits give high values
Summary of the method: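 Vehicle-normalised growth inhibition; strain wt1; compound exposure.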

[3] = NCI Yeast Anticancer Drug Screen. Data for the mgt1 strain (AID 153); conditions: S. cerevisiae mgt1 mutant growth inhibition, hits give high values
Summary of the method: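 Genetically defined yeast (mgt1) treated with compound; inhibition of growth expressed against vehicle-treated controls.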

[4] = NCI Yeast Anticancer Drug Screen. Data for the rad50 strain (AID 155);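 note: 0% = growth of vehicle-only cultures of the same strain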; conditions: S. cerevisiae rad50 strain growth inhibition, hits give high values
Summary of the method: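 A DNA repair-deficient yeast mutant serves as the test organism; compound-induced growth inhibition is calculated against vehicle-treated cells.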

[5] = NCI Yeast Anticancer Drug Screen. Data for the mec2-1 strain (AID 157); conditions: S. cerevisiae mec2-1 strain, hits give high values
Summary of the method: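 Readout is yeast growth inhibition, normalised to vehicle-treated controls, in the mec2-1 strain exposed to compound.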

[6] = NCI Yeast Anticancer Drug Screen. Data for the rad14 strain (AID 159);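 note: 0% = growth of vehicle-treated control cultures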; conditions: S. cerevisiae rad14 strain growth inhibition, hits give high values
Summary of the method: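 Vehicle-treated cultures served as the baseline for growth inhibition of a DNA repair-mutant yeast strain exposed to each compound.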

[7] = NCI Yeast Anticancer Drug Screen. Data for the sgs1 mgt1 strain (AID 161);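 note: 0% = growth of cultures given vehicle only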; conditions: S. cerevisiae sgs1 mgt1 strain, hits give high values
Summary of the method: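 Percent growth inhibition was derived by comparing compound-exposed mutant yeast with vehicle-exposed cultures. The strain carries alterations in DNA damage repair.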

[8] = NCI Yeast Anticancer Drug Screen. Data for the CLN2oe strain (AID 163);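 note: 0% = growth of vehicle-only control cultures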; conditions: S. cerevisiae CLN2oe strain, hits give high values
Summary of the method: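 Values reflect how much compound exposure reduced yeast growth, referenced to vehicle-exposed cells. Assay organism is a strain with a defined genetic change affecting cell-cycle control.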

[9] = NCI Yeast Anticancer Drug Screen. Data for the cln2 rad14 strain (AID 165);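 note: 0% = growth equal to vehicle treated cultures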; conditions: S. cerevisiae cln2 rad14 strain, hits give high values
Summary of the method: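 Relative to vehicle controls, growth inhibition of compound-treated cln2 rad14 yeast was recorded.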

[10] = NCI Yeast Anticancer Drug Screen. Data for the bub3 strain (AID 167); conditions: S. cerevisiae bub3 mutant strain, hits give high values
Summary of the method: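 Inhibition values come from growth of compound-treated mutant yeast normalised to vehicle-treated controls.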

[11] = NCI Yeast Anticancer Drug Screen. Data for the mlh1 strain (AID 171);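 note: 0% = growth of vehicle-treated control cultures of the same strain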; conditions: S. cerevisiae mlh1 strain growth inhibition, hits give high values
Summary of the method: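 Steps: expose the defined-mutant yeast strain to compound; expose a parallel culture to vehicle; measure growth; express compound effect as inhibition relative to the vehicle culture.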

[12] = NCI Yeast Anticancer Drug Screen. Data for the sgs1 strain (AID 173);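 note: 0% = growth of vehicle-only control cultures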; conditions: S. cerevisiae sgs1 mutant, hits give high values
Summary of the method: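 Treat defined-mutant yeast with compound; measure growth; calculate inhibition relative to vehicle-treated cells.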

[13] = NCI Yeast Anticancer Drug Screen. Data for the mlh1 rad18 strain (AID 175); conditions: S. cerevisiae mlh1 rad18 strain growth inhibition, hits give high values
Summary of the method: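 Test agents were incubated with a yeast strain of defined genotype (DNA damage repair defect). Inhibition of growth was derived by comparison with vehicle-exposed cultures.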

[14] = NCI Yeast Anticancer Drug Screen. Data for the rad18 strain (AID 177); conditions: S. cerevisiae rad18 mutant growth inhibition, hits give high values
Summary of the method: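 A genetically defined yeast mutant impaired in DNA damage repair was treated with test compounds, then its growth was measured against cultures receiving vehicle alone.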

[15] = NCI Yeast Anticancer Drug Screen. Data for the rad50EPP+ strain (AID 151);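 note: 0% = growth of vehicle-treated control cultures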; conditions: S. cerevisiae rad50 mutant strain, hits give high values
Summary of the method: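 Exposing the rad50EPP+ strain to each compound, growth was compared with vehicle-only cultures to give inhibition.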

[16] = NCI Yeast Anticancer Drug Screen. Data for the wt2 strain (AID 169);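 note: 0% = growth of vehicle-treated yeast cultures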; conditions: S. cerevisiae wt2 strain growth inhibition, hits give high values
Summary of the method: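 Values express reduction in yeast growth under compound treatment, referenced to vehicle-treated cells.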

[17] = at 5.0 µM (retest, dose inferred, filed as 0.5)
[18] = at 50.0 µM (retest, dose inferred, filed as 5.0)

Measured: growth inhibition

CCOc1ccc(C(=O)CCC(=O)O)c(C)c1
inactive: [1]; at 1.2 µM -1% | [1]; at 3.7 µM 0% | [1]; at 11.0 µM -5% | [1]; at 33.0 µM -1% | [1]; at 100.0 µM 4% | [2]; at 1.2 µM 3% | [2]; at 3.7 µM -1% | [2]; at 11.0 µM 4% | [2]; at 33.0 µM 5% | [2]; at 100.0 µM 17% | [3]; at 1.2 µM -4% | [3]; at 3.7 µM -3% | [3]; at 11.0 µM 1% | [3]; at 33.0 µM 2% | [3]; at 100.0 µM 21% | [4]; at 1.2 µM -2% | [4]; at 3.7 µM 4% | [4]; [17] 13% | [4]; at 11.0 µM 1% | [4]; at 33.0 µM 8% | [4]; [18] 14% | [4]; at 100.0 µM 12% | [5]; at 1.2 µM 0% | [5]; at 3.7 µM -7% | [5]; [17] -10% | [5]; at 11.0 µM -16% | [5]; at 33.0 µM 4% | [5]; [18] 13% | [5]; at 100.0 µM 15% | [6]; at 1.2 µM 0% | [6]; at 3.7 µM 1% | [6]; at 11.0 µM 7% | [6]; at 33.0 µM 13% | [6]; at 100.0 µM 25% | [7]; [17] 9% | [7]; [18] 4% | [8]; at 1.2 µM 0% | [8]; at 3.7 µM -1% | [8]; at 11.0 µM 4% | [8]; at 33.0 µM 12% | [8]; at 100.0 µM 20% | [9]; [17] -12% | [9]; [18] 44% | [10]; at 1.2 µM -9% | [10]; at 3.7 µM -11% | [10]; [17] -17% | [10]; at 11.0 µM -1% | [10]; at 33.0 µM -8% | [10]; [18] 14% | [10]; at 100.0 µM 36% | [11]; at 1.2 µM -2% | [11]; at 3.7 µM -6% | [11]; at 11.0 µM -10% | [11]; at 33.0 µM 3% | [11]; at 100.0 µM 12% | [12]; at 1.2 µM 0% | [12]; at 3.7 µM -1% | [12]; at 11.0 µM 1% | [12]; at 33.0 µM 1% | [12]; at 100.0 µM 8% | [13]; [17] 16% | [13]; [18] -1% | [14]; at 1.2 µM -2% | [14]; at 3.7 µM -4% | [14]; at 11.0 µM -6% | [14]; at 33.0 µM -16% | [14]; at 100.0 µM -17%

Clc1cc(Cc2ccc(N=C/C=C/c3ccccc3)c(Cl)c2)ccc1N=C/C=C\c1ccccc1
active: [4]; [17] 100% | [4]; [18] 100% | [4]; at 50.0 µM 71.3% | [5]; [17] 100% | [5]; [18] 99% | [7]; [18] 88% | [10]; [18] 86% | [13]; [17] 100% | [13]; [18] 100%
inactive: [1]; at 1.2 µM 11% | [1]; at 3.7 µM -1% | [1]; at 11.0 µM 4% | [1]; at 33.0 µM 9% | [1]; at 100.0 µM 30% | [2]; at 1.2 µM -5% | [2]; at 3.7 µM -4% | [2]; at 11.0 µM -5% | [2]; at 33.0 µM 1% | [2]; at 100.0 µM 14% | [15]; at 1.2 µM 18% | [15]; at 3.7 µM -4% | [15]; at 11.0 µM 15% | [15]; at 33.0 µM 15% | [15]; at 100.0 µM 21% | [4]; at 1.2 µM 13% | [4]; at 3.7 µM 3% | [4]; at 11.0 µM 8% | [4]; at 33.0 µM 5% | [4]; at 100.0 µM 32% | [5]; at 1.2 µM 17% | [5]; at 3.7 µM 20% | [5]; at 11.0 µM 9% | [5]; at 33.0 µM -11% | [5]; at 50.0 µM 33.1% | [5]; at 100.0 µM 19% | [6]; at 1.2 µM -8% | [6]; at 3.7 µM -20% | [6]; at 11.0 µM -14% | [6]; at 33.0 µM -19% | [6]; at 100.0 µM 19% | [7]; [17] -23% | [7]; at 50.0 µM 62.7% | [10]; at 1.2 µM -12% | [10]; at 3.7 µM 1% | [10]; [17] 30% | [10]; at 11.0 µM -9% | [10]; at 33.0 µM -9% | [10]; at 50.0 µM 54.1% | [10]; at 100.0 µM -7% | [16]; at 1.2 µM -11% | [16]; at 3.7 µM -17% | [16]; at 11.0 µM -8% | [16]; at 33.0 µM 4% | [16]; at 100.0 µM 26% | [11]; at 1.2 µM -16% | [11]; at 3.7 µM -9% | [11]; at 11.0 µM -17% | [11]; at 33.0 µM -10% | [11]; at 100.0 µM 12% | [12]; at 1.2 µM 12% | [12]; at 3.7 µM 7% | [12]; at 11.0 µM 8% | [12]; at 33.0 µM 8% | [12]; at 100.0 µM 41% | [13]; at 50.0 µM 64.7% | [14]; at 1.2 µM 1% | [14]; at 3.7 µM -11% | [14]; at 11.0 µM -20% | [14]; at 33.0 µM -25% | [14]; at 100.0 µM 24%
